# DT40 TDP1 no CPT = qHTS for Inhibitors of human tyrosyl-DNA phosphodiesterase 1 (TDP1): qHTS in cells in absence of CPT. AID 686978, 2013. Potency, µM (top dose mostly 46.2 µM), for inactives: at the top dose activity change, negative = growth inhibition, hits mostly inhibitors. 420,000 tested, 15% active. DT40 Tdp1-/- hTDP1 cells, no CPT, ATP luminescence, 48 h; note: potency is the fitted concentration of half-maximal effect; nearly all actives have a fitted effect of over 55% in size
#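 Compound effects on proliferation are scored in DT40 Tdp1-/-;hTDP1 cells in the absence of CPT. ATP levels (CellTiter-Glo luminescence) are recorded after a ≥48 hr, 37 °C incubation.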
# DT40 TDP1 CPT = DT40-hTDP1 cell growth loss with CPT. chicken DT40 Tdp1-/-;hTDP1 cells + 20 nM CPT, ATP luminescence, 48 h. Potency, µM (series often up to 46.2 µM), for the others: top-dose activity change, negative = growth inhibition, hits mostly inhibitors. 420,000 tested, 12% active. AID 686979; note: potency is the fitted concentration of half-maximal effect; nearly all actives have a fitted effect of over 55% in size
#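 Chicken DT40 Tdp1-/- cells complemented with human TDP1, 400 cells/well, exposed to compounds plus 20 nM camptothecin for at least 48 h at 37 C; viability read as ATP content by CellTiter-Glo luminescence.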
# IL-1B inflam inh = inflammasome signaling inhibition, IL-1 beta readout | AID 743279 | THP-1 LPS/ATP IL-1B secretion, AlphaLISA, 16 h; active compounds read low | activity change, % at 57.5 µM | 360,000 tested, 4.7% active; in the data active = activity change below about -50%; inconclusive = mostly about -30% to -49%
#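 Secreted IL-1B measured by AlphaLISA bead assay after 16 h compound exposure of THP-1 cells; compounds (final up to 57.5 uM) added 1 h before LPS (250 ng/mL) and ATP (1.25 mM) stimulation; lower signal means less secretion.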
# HT1080-NT tox = kills 2HG-producing HT-1080-NT fibrosarcoma cells; Potency, µM (titrated, usually from 46.1 µM), for the others: at the highest dose activity, negative = less viability, most hits filed as cytotoxic; HT-1080-NT fibrosarcoma viability, CellTiter-Glo ATP luminescence, 48 h; 360,000 tested, 1.6% active;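 note: NT is the 2HG producing partner of a matched IDH1 knockdown line; potency is the fitted concentration of half-maximal effect; 0% = DMSO-treated cells and -100% = media-only wells without cells; nearly all actives have a fitted effect of over 55% in size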
#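 750 cells/well, RPMI + 5% FBS; 2 h settle, compound pin-transfer, 48 h at 37 degrees C. CellTiter-Glo 10 min RT, luminescence. Normalized to DMSO and media-only wells.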
# HT1080 IDH1KD tx = kills HT-1080 cells with IDH1 knockdown; Potency, µM (titrated, usually from 46.1 µM), without a hit: at the top dose activity, negative = toxicity, usual class: cytotoxic; AID 686971; 360,000 tested, 2% active; HT-1080 IDH1 knockdown viability, ATP luminescence, 48 h;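 note: potency is the fitted concentration of half-maximal effect; 0% = DMSO wells and -100% = cell-free medium wells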
#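 HT-1080-IDH1KD cells (IDH1 knocked down), 750/well in RPMI with 5% FBS, treated with compound 48 h at 37 degrees C. Viability by CellTiter-Glo luminescence, normalised to DMSO and no-cell wells; concentration-response curves classed.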
# The depositor's hits bear a star; ? = inconclusive; . = no result shown; ! = not confirmed by another sample; [ ] = dose if it differs, or a comment. Rows were chosen to be rich in hits. Some 19% of all compounds tested hit in one or more screens of this group. Unless noted, calls come from the whole dose curve; as a rule, active = well fitted curve in the direction sought with a large enough effect; inconclusive = small, poorly fitted or top-dose-only effect, or another doubt; inactive = no such curve, though single readings can be large; an effect the other way counts as inactive or inconclusive. Unless noted, % is set by controls: 0 for no effect and ±100 for the full control effect.
SMILES,DT40 TDP1 no CPT,DT40 TDP1 CPT,IL-1B inflam inh,HT1080-NT tox,HT1080 IDH1KD tx
O=C(N/N=C/C=C/c1cccc([N+](=O)[O-])c1)c1ccncc1,?,?,5,-7%,1%
Cc1ccccc1C(=O)N1CC(=O)Nc2ccc(F)cc2C1c1ccccc1 (stereo not given),1%,20%,31,11%,4%
CN(C)CCC=C1c2ccccc2C=Cc2ccccc21,15µM*,?,?,?,?
Cc1ccc(S(=O)(=O)N2CCN(c3nc(-c4ncccn4)nc4ccccc34)CC2)cc1,11µM*,?,.,1%,14%
COc1ccc2c(c1)[C@H]1[C@H](CO2)[C@H](c2ccccc2)[C@]2(C)C(=O)Nc3ccc(C)cc3C(=O)N12,?,?,-28,-26%,-16%
Cc1ccc(CNC(=O)CN(C(=O)C2(C)CC(=O)N=C3C=CC=CN32)c2cccc(C)c2C)cc1 (stereo not given),-2%,10%,9,7%,9%
CN(C)S(=O)(=O)c1ccc(N2CCCC2)c(C(=O)Nc2ccccc2N2CCOCC2)c1,?,-25%,-3,1%,11%
Cc1cccc(N2CCN(S(=O)(=O)c3csc(C(N)=O)c3)CC2)c1C,21µM*,12µM*,.,.,.
Cc1cccc(C(=O)Nc2c(-c3ccccc3)nc3cc(C)ccn23)c1,21µM*,?,.,.,.
O=C(Cn1c(=O)c2cccn2c2ccc(F)cc21)NCc1cccc(Cl)c1,?,-27%,.,.,.
CC(C)c1ccc(NC(=O)C2(C)Cc3c(-c4ccccc4)ccnc3O2)cc1 (stereo not given),?,18µM*,-6,?,10%
CCC1CN(C(=O)NCc2ccc(F)cc2)c2ccccc2O1 (stereo not given),?,?,-21,0%,8%
O=C(NCCN1CCCCC1)Nc1ccc(Br)cc1,-7%,4%,-23,-12%,-4%
COc1ccc(NC(=O)c2c(NCc3ccc(N(C)C)cc3)sc3c2CCC3)cc1,10µM*,13µM*,.,.,.
COC(=O)c1ccccc1NC(=O)c1ccc2c(Cl)c3c(nc2c1)CCCC3,4%,2%,.,.,.
Cc1ccccc1NC(=O)c1nc(S(C)(=O)=O)ncc1N(Cc1ccco1)Cc1sccc1C,21µM*,16µM*,.,.,.
O=C(CN1CCCC1=O)NC1C2CC3CC(C2)CC1C3 (stereo not given),-8%,-7%,-4,-2%,1%
CN1CCN(C(=O)c2ccc(-c3ccc(F)c(F)c3)c3ccoc23)CC1,16µM*,16µM*,6,-25%,-26%
COc1ccc(N2CCN(C(=O)CSc3ncnc4scc(-c5ccc(C)cc5)c34)CC2)cc1,16µM*,?,-23,-14%,-17%
NC(=O)COC(=O)c1c2c(nc3ccccc13)CCCCC2,0%,-5%,-11,0%,-3%
CCCCNC(=O)C1CCC(Cn2c(=O)c3sccc3n(CC(=O)Nc3ccccc3)c2=O)CC1 (stereo not given),?,15µM*,.,.,.
O=C1Nc2ccc(Cl)cc2/C1=C/C1CC=CCC1 (stereo not given),?,?,-90*,?,?
NC(=O)c1ccc(NC(=O)c2ccc(COc3ccccc3Br)cc2)cc1,-13%,-17%,-9,13%,23%
Cc1cccn2c(=O)c3cc(C(=O)NCCCn4ccnc4)n(C)c3nc12,?,-13%,?,3%,6%
Cc1ccc(-c2nc(NC(=O)c3nn(C)cc3[N+](=O)[O-])sc2C)cc1,-21%,?,-111*,5.8µM*,12µM*
COc1ccc(C(=O)N2CCC[C@@]3(CCN(Cc4ccc(C#N)cc4)C3)C2)cc1,?,-7%,.,.,.
CCOC(=O)C1=C(N)n2c(s/c(=C\c3ccco3)c2=O)=C(C(=O)OCC)C1c1ccco1 (stereo not given),5µM*,5.6µM*,8,16µM*,7.9µM*
CCn1cc(S(=O)(=O)CC(=O)N2CCc3ccccc32)c2ccccc21,-24%,-13%,38,10%,0%
COCc1c(C(=O)N/N=C\c2cccs2)nnn1-c1nonc1N,-18%,9%,-68*,-4%,-7%
Cc1ccc(-c2nc(Nc3ccc(O)cc3)c3ccccc3n2)cc1,21µM*,?,-88*,21µM*,21µM*

# Bioassay records deposited in PubChem by National Center for Advancing Translational Sciences (NCATS).
